Screens: PubChem BioAssay, National Center for Advancing Translational Sciences (NCATS)
An excerpt weighted towards active compounds, which were near 11% of everything screened.
NS1 function inh: inhibitors of influenza NS1 protein function | Potency, µM (highest dose often 46.1 µM), for inactives: top-dose activity, positive = more growth | hit rate 0.4% among 270,000; calls by dose curve; further: actives are rising curves; nearly all actives have a fitted effect of over 50% in size
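In this qHTS, NS1 from influenza A is expressed in budding yeast, where it slows growth. Cells are switched from glucose to 2% galactose medium (pH 6.0, -URA), treated with compound, and growth recovery is read at OD600.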
AMA1-RON2 inh: inhibitors of Plasmodium falciparum AMA1-RON2 interaction. AlphaScreen AMA1-biotinylated RON2 peptide binding. Potency, µM (highest dose often 58.2 µM), for the others: at the top dose activity change, negative = inhibition, actives largely listed as inhibitors. hit rate 0.2% among 360,000. AID 720542;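 further: 0% = vehicle wells and -100% = peptide control; nearly all actives have a fitted effect of over 45% in size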
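AMA1 (3D7) with his tag at 25 nM final met compounds first, then biotinylated RON2 peptide at 25 nM; detection used donor plus acceptor beads, 10 µg/mL apiece, read by AlphaScreen after 30 min at room temperature.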
Sm TGR block: S. mansoni TGR enzyme inhibition | hit rate 3% among 360,000 | purified TGR, DTNB reduction, TNB absorbance 405 nm | Potency, µM (series often up to 114 µM), for inactives: top-dose activity change, negative = inhibition, hits mostly inhibitors; further: on the % scale 0 is the no-effect control and ±100 the full control effect; nearly all actives have a fitted effect of over 60% in size
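Kinetic colorimetric format: TGR-catalysed, NADPH-driven DTNB reduction monitored via TNB absorbance. Enzyme dispensed at 20 nM; compound exposure 15 min at room temperature before reaction start.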
Pf growth 96h: inhibits malaria parasite growth, 96 h | AID 504834 | hit rate 6.9% among 320,000 | P. falciparum luciferase reporter growth, 96 h | Potency, µM (doses to about 28.7 µM), without a hit: at the top dose activity change, negative = inhibition, hits mostly inhibitors; further: on the % scale 0 is the no-effect control and ±100 the full control effect
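Cell-based qHTS: luciferase-tagged P. falciparum in erythrocytes (2% hematocrit, 0.05% parasitemia final) incubated with compounds for 96 hours, 37 C, 5% CO2; luciferase detection reagent then added and luminescence measured.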
Pf growth 48h: inhibits P. falciparum growth in the first generation, 48 h; P. falciparum luciferase growth in erythrocytes, 48 h; Potency, µM (series often up to 28.7 µM), without a hit: at the top dose activity change, negative = inhibition, most hits filed as inhibitors; hit rate 5.9% among 310,000; further: on the % scale 0 is the no-effect control and ±100 the full control effect
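Erythrocytes infected with P. falciparum carrying an integrated firefly luciferase reporter (2% hematocrit, 0.1% parasitemia final) were exposed to compounds in RPMI 1640 with 0.5% Albumax at 37 C, 5% CO2. Growth inhibition was scored as reduced luminescence.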
Active calls of the source: *; ! = not active in a repeat; [ ] = remark or other dose. Unless noted, the call rests on the fitted dose curve; in most records, active means well fitted curve in the direction sought with a large enough effect; inconclusive means small, poorly fitted or top-dose-only effect, or another doubt; inactive means no such curve, though single readings can be large; an effect the other way counts as inactive or inconclusive. Potency means the concentration at half of the fitted maximal effect.

Results for O=C(Nc1ccc(S(=O)(=O)Nc2nccs2)cc1)C1=NN(c2ccccc2)C(=O)CC1 ?
NS1 function inh: 13%; AMA1-RON2 inh: -5%; Sm TGR block: -1%; Pf growth 96h: inconclusive; Pf growth 48h: inconclusive

Results for O=C(CC1C(=O)NCCN1Cc1ccc(-c2ccccc2)cc1)NCCCn1cccn1 (stereo unspecified) ?
NS1 function inh: -2%; AMA1-RON2 inh: 2%; Sm TGR block: -21%[57.1 µM]; Pf growth 96h: -8%; Pf growth 48h: -8%

How did O=C(c1ccccc1)c1ccccc1N1C(=O)C=CC1=O do in these assays?
NS1 function inh: -76%; AMA1-RON2 inh: -16%; Sm TGR block: 0.56µM*; Pf growth 96h: -14%; Pf growth 48h: inconclusive

Results for COc1ccc(NC(=O)CSc2nnc(-c3nonc3NC(C)=O)n2-c2ccccc2)cc1 ?
Sm TGR block: -4%

What do the screens show for `O=C(/C=C/c1cccc(C(F)(F)F)c1)NNC(=O)c1ccncc1`?
AMA1-RON2 inh: 82%; Sm TGR block: -1%; Pf growth 96h: 3%; Pf growth 48h: -3%

Results for O=C(CCCN1C(=O)/C(=C/c2ccccc2)SC1=S)Nc1ccc(C(=O)O)c(O)c1 ?
NS1 function inh: 3%; AMA1-RON2 inh: -5%; Sm TGR block: -1%; Pf growth 96h: inconclusive; Pf growth 48h: -22%

How did CNc1ccc(Br)cc(C(=O)/C=C/c2cccc(OC)c2)c1=O do in these assays?
NS1 function inh: 16%; AMA1-RON2 inh: -20%; Sm TGR block: 3.2µM*; Pf growth 96h: inconclusive; Pf growth 48h: inconclusive

What do the screens show for `Cc1ccc2c(=O)cc(C(=O)N(Cc3ccc(N(C)C)cc3)C3CCS(=O)(=O)C3)oc2c1` (stereo unspecified)?
Sm TGR block: 4%

Results for C#CCOCCOCCOCCNc1nc(N2CCN(C(=O)C([C@@H](C)CC)n3cc(C(N)Cc4ccc(O)cc4)nn3)CC2)nc(N2CCN(C(=O)[C@H](CCC(=O)O)n3cc(C(N)CO)nn3)CC2)n1 (stereo partly specified) ?
NS1 function inh: 2%; AMA1-RON2 inh: 30%; Sm TGR block: 40µM*; Pf growth 96h: 18%; Pf growth 48h: 3%

Results for CC(=O)N=c1c(C#N)cc2c(=O)n3cccc(C)c3nc2n1Cc1ccco1 ?
NS1 function inh: 4%; AMA1-RON2 inh: -9%; Sm TGR block: 28µM*; Pf growth 96h: inconclusive; Pf growth 48h: 0%

What do the screens show for `CCc1ccc(-n2c(=O)c3c4c(sc3n(Cc3ccccc3C#N)c2=O)CCC4)cc1`?
Sm TGR block: -2%

Results for C[C@](N)(Cc1ccc(O)c(O)c1)C(=O)O ?
NS1 function inh: -10%; AMA1-RON2 inh: 11µM*; Sm TGR block: 22µM*; Pf growth 96h: inconclusive; Pf growth 48h: 22%

Results for COc1cc2c(cc1NC(=O)C(C)Oc1ccccc1)oc1ccccc12 (stereo unspecified) ?
Sm TGR block: 9%

How did Cc1ccc(CCNC(=O)c2ccc(Nc3nc4ccccc4n4nnnc34)cc2)cc1 do in these assays?
Sm TGR block: 1%

What do the screens show for `COc1ccc(C(=O)NCC(=O)OCC(=O)c2c[nH]c3ccccc23)cc1`?
AMA1-RON2 inh: -10%

How did COc1ccc(C2CC(c3ccc(OC)cc3)n3nc(NC(=O)c4cccs4)nc3N2)cc1 (stereo unspecified) do in these assays?
NS1 function inh: 21%; AMA1-RON2 inh: 60%; Sm TGR block: 6%; Pf growth 96h: -14%; Pf growth 48h: inconclusive

How did Cc1c(Cl)cccc1N/C(SCC(=O)N1CCCCCC1)=C(/C#N)c1nc2ccccc2s1 do in these assays?
NS1 function inh: 14%; AMA1-RON2 inh: 8%; Sm TGR block: 7%; Pf growth 96h: 1.5µM*; Pf growth 48h: 2.1µM*

How did Oc1cc(Nc2ccncc2)cc2cccnc12 do in these assays?
Sm TGR block: -6%; Pf growth 96h: inconclusive; Pf growth 48h: 12µM*

What do the screens show for `CCc1nc2ccccc2nc1N1CCN(S(=O)(=O)c2ccccc2)CC1`?
NS1 function inh: 2%; AMA1-RON2 inh: -11%; Sm TGR block: 11%; Pf growth 96h: 15µM*; Pf growth 48h: inconclusive

How did O=C(c1ccccc1)N1N=C(c2ccccc2)CC1c1ccccc1O (stereo unspecified) do in these assays?
NS1 function inh: 0%; AMA1-RON2 inh: -1%; Sm TGR block: -7%; Pf growth 96h: -6%[5.75 µM]; Pf growth 48h: inconclusive

Results for CC(C)CCNC(=O)CN(Cc1ccco1)C(=O)CCC(=O)Nc1nccs1 ?
NS1 function inh: 13%; AMA1-RON2 inh: -4%; Sm TGR block: -3%; Pf growth 96h: -17%; Pf growth 48h: 22%

How did CCN(c1ccc(NC(=O)c2cccc(S(=O)(=O)N3CCN(C)CC3)c2)cc1)C(C)C do in these assays?
NS1 function inh: -35%; AMA1-RON2 inh: inconclusive; Sm TGR block: 8.9µM*; Pf growth 96h: -17%; Pf growth 48h: 12%

What do the screens show for `COc1cc(CN2CCCC(C(=O)c3ccccc3SC)C2)cc(OC)c1` (stereo unspecified)?
NS1 function inh: 7%; AMA1-RON2 inh: -17%; Sm TGR block: 0%; Pf growth 96h: 12µM*; Pf growth 48h: 0%

What do the screens show for `COc1ccc(C(=O)N2CCCC2=O)cc1`?
NS1 function inh: -1%; AMA1-RON2 inh: 0%; Sm TGR block: 6%; Pf growth 96h: 13µM*!; Pf growth 48h: 19%

How did CC(C)C(OC(=O)c1nsc(Cl)c1Cl)C(=O)NCc1ccccc1 (stereo unspecified) do in these assays?
NS1 function inh: -12%; AMA1-RON2 inh: -6%; Sm TGR block: -4%; Pf growth 96h: -6%; Pf growth 48h: 2%

What do the screens show for `CCCCCC(=O)N/N=C(\C)c1ccccn1`?
NS1 function inh: -4%; AMA1-RON2 inh: 28%; Sm TGR block: 1%; Pf growth 96h: inconclusive; Pf growth 48h: 1.7µM*

How did CCc1c(C)[nH]c2ccc(C)cc2c1=O do in these assays?
NS1 function inh: -11%; AMA1-RON2 inh: -8%; Sm TGR block: -3%; Pf growth 96h: 13%; Pf growth 48h: 1.7µM*

What do the screens show for `CCN(CC)c1ccc2cc(C(N)=O)c(=N)oc2c1`?
NS1 function inh: -1%; AMA1-RON2 inh: -1%; Pf growth 96h: 33%; Pf growth 48h: 35%

What do the screens show for `CCN1CCN(c2cc(C)c3cc(NC(=O)c4ccc5c(c4)OCO5)ccc3n2)CC1`?
NS1 function inh: -9%; AMA1-RON2 inh: 5%; Sm TGR block: -9%; Pf growth 96h: -5%; Pf growth 48h: 3.3µM*

How did Cc1cc(SCC(=O)Nc2ccc(O)cc2)n2nc(C)c(-c3ccccc3)c2n1 do in these assays?
NS1 function inh: -6%; AMA1-RON2 inh: 6%; Sm TGR block: 2%; Pf growth 96h: 2%; Pf growth 48h: -4%

Results for O=C(N/N=C/C=C/c1ccco1)c1ccccc1Cl ?
AMA1-RON2 inh: 53%; Sm TGR block: inconclusive; Pf growth 96h: -5%; Pf growth 48h: 19%

Results for CCCNS(=O)(=O)c1ccc(CCC(=O)NCCc2ccc(OC)c(OC)c2)cc1 ?
NS1 function inh: 6%; AMA1-RON2 inh: 20%; Sm TGR block: 14%; Pf growth 96h: -9%; Pf growth 48h: -6%
